hcDAF-12 act: H. contortus DAF-12 activation, primary screen. activation, % at 6.8 µM. 1.4% of 370,000 active. HEK293 hcDAF-12 lit1-tk-luc reporter, luminescence; 0% DMSO, 100% Δ7-dafachronic acid. AID 652067;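 active = activation above the mean of all tested compounds plus 3 SD, cut at about 5.5% in these data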;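 also: 100% = response to 3 µM Δ7-dafachronic acid high control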
hgDAF-12 ag: activates the H. glycines DAF-12 receptor ligand-binding domain | HEK293 GAL4-hgDAF12 UAS-luciferase reporter, agonist luminescence; normalized to butyrate control | activation, % at 6.8 µM | 1.8% of 370,000 active;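 active = activation above a cutoff set at the mean of all screened compounds plus 3 SD, cut at about 10% in these data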;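 also: 0% = DMSO wells and 100% = sodium butyrate wells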
DAX1 inh-1: inhibits human nuclear receptor DAX1 | HEK293 Gal4-DAX1 luciferase reporter, luminescence | P51843 | 0.99% of 340,000 active | inhibition, % at 6.75 µM;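 active = inhibition above the mean over all tested compounds plus 3 SD, cut at about 4.2% in these data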;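 also: 0% = DAX1-transfected cells with DMSO and 100% = empty-vector control cells with DMSO; inhibition shows as a rise in luminescence from relieved DAX1 repression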
Target sequence (P51843 207-470 limits assumed): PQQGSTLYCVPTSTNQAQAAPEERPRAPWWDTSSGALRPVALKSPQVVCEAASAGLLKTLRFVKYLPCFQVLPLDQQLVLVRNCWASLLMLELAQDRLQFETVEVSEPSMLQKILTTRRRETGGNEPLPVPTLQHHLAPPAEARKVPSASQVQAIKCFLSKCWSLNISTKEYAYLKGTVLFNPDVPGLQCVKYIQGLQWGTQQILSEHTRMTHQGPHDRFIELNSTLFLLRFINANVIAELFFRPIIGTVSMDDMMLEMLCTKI
ssDAF12 agonist: activators of S. stercoralis DAF-12 nuclear receptor | 1% of 370,000 active | HEK293 ssDAF-12/GRIP1 lit1-tk-luc reporter, luminescence; % of 3 µM dafachronic acid response | activation, % at 6.8 µM;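 active = activation above the mean over all tested compounds plus 3 SD, cut at about 0.9% in these data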;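 also: 0% = DMSO-only wells and 100% = 3 µM delta7-dafachronic acid wells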
DAX1 inh-2: inhibitors of DAX1 repression of SF-1 activated StAR promoter. HEK293T StAR-luciferase reporter, SF-1/DAX-1 repression relief. inhibition, % at 6.8 µM. 1.1% of 370,000 active. AID 652010;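 active = inhibition above the mean over all tested compounds plus 3 SD, cut at about 3.6% in these data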;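 also: 0% = DAX-1 cells with DMSO and 100% = cells lacking DAX-1 with DMSO; higher inhibition means more luminescence from relief of DAX-1 repression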
The depositor's hits bear a star; x = not tested or not shown. Rows were chosen to be rich in hits. Some 4.1% of all compounds tested hit in one or more screens of this group.

SMILES | hcDAF-12 act | hgDAF-12 ag | DAX1 inh-1 | ssDAF12 agonist | DAX1 inh-2
O=C(Cc1ccc(F)cc1)Nc1nccs1 | 0 | 1 | 0 | -1 | 0
CCC1CCc2c(sc(NC(=O)c3ccoc3C)c2C(N)=O)C1 (stereo unspecified) | 5.9* | 5 | -1 | -1 | -1
O=C(c1c(F)cccc1F)N1CCC(Oc2cccnc2)CC1 | -3 | -2 | x | -2 | 0
N=c1n(CCN2CCCCC2)c2ccccc2n1CC(O)c1ccco1 (stereo unspecified) | 2 | 0 | 5.1* | -1 | 1
Clc1ccc(-n2c(Cc3cccs3)nnc2SC/C=C/c2ccccc2)cc1 | 1 | -1 | x | -1 | 0
O=C(NCCc1ccc(Cl)cc1)c1cccs1 | 0 | 8 | 1 | -1 | 2
c1ccc(Cc2cnc(N3CCN(Cc4cccc(-c5ccsc5)n4)CC3)nc2)cc1 | -2 | -5 | x | -2 | -5
Cc1cc(C)nc(CC(N)=O)n1 | 0 | 0 | 5.9* | -2 | 0
O=S(=O)(Nc1nc2ccccc2s1)c1cnc(Cl)c(Br)c1 | 5 | 0 | 2 | 1.0* | 1
O=[N+]([O-])c1cccc(-c2nc3ccc([N+](=O)[O-])cc3[nH]2)c1 | 1 | 3 | 1 | -1 | 1
Cc1cc(NC(=O)CSCC(=O)Nc2cc(C(F)(F)F)ccc2N2CCCCC2)no1 | 6.0* | 5 | 0 | 0 | 2
O=C(Nc1ccc(NC(=S)NC(=O)c2ccco2)cc1)c1ccccc1 | -3 | 1 | -2 | -1 | 0
COc1ccccc1Cc1c(-c2ccc(C)cc2)nc2ccc(Cl)cn12 | 1 | 8 | x | 0 | 3.9*
COc1cc(/C=N/n2cnnc2)ccc1OCc1ccc(C)cc1 | 1 | 12* | 1 | 0 | 1
CC(C)C1C(=O)N(Cc2cn(CCC3OCCO3)nn2)CCS(=O)(=O)N1Cc1ccc(-c2ccc(F)cc2Cl)cc1 (stereo unspecified) | -1 | -4 | x | -2 | -1
c1ccc2oc(NC3=NCN(C4CCCCC4)CN3)nc2c1 | -1 | 2 | x | -1 | 0
O=C(NN=C1CCN(Cc2ccccc2)CC1)c1ccccc1 | 2 | 11* | 2 | 0 | 1
Nc1c(-c2ccc(Cl)cc2)cnc2c(-c3ccc(F)cc3)cnn12 | 5 | 13* | 5.0* | 1 | 2
C[C@@H]1CN([C@H](C)CO)C(=O)CCCn2cc(nn2)CO[C@H]1CN(C)C(=O)Nc1cccc(Oc2ccccn2)c1 | -1 | 0 | 6.3* | -1 | 0
Cc1ccc(C(=O)NCCCN2CCOCC2)o1 | 1 | 1 | 0 | -1 | 0
COC(=O)[C@]12C[C@H](CC(=O)N3CCSCC3)C(=O)N(CCC3=CCCCC3)C1=C[C@H](C1CCCC1)O[C@@H]2C | -1 | 8 | x | -2 | -1
CCCCc1c(-c2ccccc2OC)ncn1Cc1ccc(C(C)(C)C)cc1 | -2 | -4 | x | -1 | -2
COc1ccc(-c2cc(C(=O)N3CCN(C(c4ccccc4)c4ccccc4)CC3)no2)cc1 | x | x | 0 | x | x
O=C(NC1CCCCC1)c1cc(-c2ccc(F)cc2)on1 | 4 | 1 | 0 | 0 | 0
Cc1cc(C(=O)COc2cccc([N+](=O)[O-])c2)c(C)n1C1CC1 | 3 | 13* | 0 | 0 | 2
SMILES | hcDAF-12 act | hgDAF-12 ag | DAX1 inh-1 | ssDAF12 agonist | DAX1 inh-2
COc1ccc2c(c1)c1nnc(SCC(=O)NC3CC3)nc1n2C | 4 | 0 | 1 | 1.7* | 0
CC(=O)N(CCCN(C)C)CCC(C)CCC=C(C)C (stereo unspecified) | -1 | -3 | 0 | 1.1* | 1
O=C(Cn1nnc(-c2ccccc2F)n1)Nc1ccc(F)cc1F | 4 | 0 | x | -1 | 0
Cc1ccc(S(=O)(=O)NCCNc2ccccc2[N+](=O)[O-])cc1 | -1 | 0 | 4.3* | -2 | 1
O=C(N/N=C\c1ccc(COc2ccc([N+](=O)[O-])cc2)o1)c1ccc(Cl)cc1 | 0 | 3 | 0 | -1 | 0
O=C(CSc1nnc(NC(=O)c2ccccc2F)s1)NCC1CCCO1 (stereo unspecified) | 5 | 7 | 0 | -1 | 3.8*
COc1ccccc1CN1CN(S(=O)(=O)c2ccccc2)c2nc3ccccc3nc21 | 6.1* | 4 | -1 | -1 | 1
c1ccc(-c2nc3ccccc3o2)nc1 | 5 | 8 | 4 | 0 | 1
CCCN1CCc2c(sc(NC(=O)C3CCN(S(=O)(=O)c4cccs4)CC3)c2C(N)=O)C1 | 0 | 1 | 0 | -1 | 0
FC(F)(F)c1ccccc1Cc1c(-c2ccc(Cl)cc2)nc2c3ccccc3ccn12 | 5 | 1 | x | 1.8* | 1
COC(=O)[C@]12C[C@H](CC(=O)N3CCSCC3)C(=O)N(CCC3=CCCCC3)C1=C[C@H](C(C)(C)C)O[C@@H]2C | 0 | 0 | x | -1 | -1
O=C(C1CCN(c2nc(-c3ccc(Br)cc3)cs2)CC1)N1CCNCC1 | -1 | 5 | x | -1 | x
CCn1cc(C(=O)N2CCN(c3ccc(F)cc3)CC2)c2cc(OC)c(OC)cc2c1=O | 0 | 2 | -1 | -1 | 0
CC1(c2ccccn2)Nc2ccccc2-c2nc3ccccc3n21 (stereo unspecified) | 2 | 11* | 4.4* | 0 | 1
CSCCC(NC(=O)OC(C)(C)C)C(=O)Oc1ccc2c(=O)c(-c3ccc4c(c3)OCCO4)coc2c1 (stereo unspecified) | 5.7* | 11* | 0 | 1 | 3
O=C(OC12CCCN(C1)/C(=C/c1cccc(Cl)c1)C2)C1CCCCC1 (stereo unspecified) | 1 | 0 | x | -1 | -1
CN(C)N=Nc1ccc(-c2cn(Cc3ccccc3)cn2)cc1 | 2 | 10 | 2 | 1.0* | 1
CCCOc1ccc2c3c(c(=O)oc2c1)CCCC3 | 0 | 1 | 0 | -1 | -1
Cc1noc(C)c1C(=O)OCC(=O)/C=C1/N(C)c2ccccc2C1(C)C | -1 | 4 | 5.9* | -1 | 0
COCCNC(=O)/C(C#N)=C/c1ccc(OCc2ccc(F)cc2)cc1 | 2 | 13* | 0 | -2 | -1
CNC(=O)CC1C(=O)N(Cc2ccccc2)C(=S)N1NC(=O)c1cccc(F)c1 (stereo unspecified) | -3 | 2 | -1 | 1.2* | 0
CN(Cc1ccco1)C(=O)c1cccc2c1C(=O)N(Cc1cccnc1)C2 | 3 | -2 | x | 0 | 0
CCc1ccc(OCC(=O)N2CCc3ccccc32)cc1 | 4 | 12* | 1 | 0 | 1
COC(=O)C(Cc1ccccc1)NC(=O)c1cccc(S(=O)(=O)N(C)C)c1 (stereo unspecified) | -1 | 0 | 4.4* | -1 | 0
COc1ccc(/C=c2\sc3nc(-c4ccccc4OC)nn3c2=O)c(OC)c1 | 4 | 2 | 0 | 0.9* | 0
O=C(c1ccc(Cl)s1)N1CCCC1 | 0 | -2 | 2 | 0 | 0
